# Results as given in publication PMC4336329 (PLoS ONE, 2015).
# Screen size: about 310,000 compounds; about 14,000 (4.5%) showed an effect of 50% or more. Effects have a minus sign here. The full list was thinned out, with strong results kept by preference.
# Target: human ether-à-go-go-related gene (hERG) potassium channel (human, UniProt Q12809)
# Experiment: primary screen, population patch clamp on CHO cells stably expressing hERG; higher = less effect of the substance
# Procedure: Briefly, Chinese hamster ovary (CHO) cells stably expressing the hERG channel were dislodged from tissue culture flasks and dispensed into PPC plates. […] During the recording, background leak currents were estimated by a 100 ms step to -80 mV from an initial holding potential of -70 mV and subtracted from the subsequent current measurement. The campaign was conducted in two phases using slight differences in recording protocol. In the first phase, the initial voltage pulse used a 100 ms step to -30 mV from a holding potential of -70 mV, a 2 s conditioning step to +25 mV, and a 2 s test step to -30 mV. During the second phase of the screen, the potential during the conditioning step was raised to +45 mV. In both phases of the campaign, a secondary voltage pulse was applied using the same parameters as the second phase initial pulse. The initial and secondary pulses were applied in the absence of compound, and upon application of 1 μM and 10 μM test concentrations. […]
# 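Further: peak tail current of the secondary pulse compared with the same well before compound.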
# Chain of human ether-à-go-go-related gene (hERG) potassium channel (Q12809 whole entry, looked up): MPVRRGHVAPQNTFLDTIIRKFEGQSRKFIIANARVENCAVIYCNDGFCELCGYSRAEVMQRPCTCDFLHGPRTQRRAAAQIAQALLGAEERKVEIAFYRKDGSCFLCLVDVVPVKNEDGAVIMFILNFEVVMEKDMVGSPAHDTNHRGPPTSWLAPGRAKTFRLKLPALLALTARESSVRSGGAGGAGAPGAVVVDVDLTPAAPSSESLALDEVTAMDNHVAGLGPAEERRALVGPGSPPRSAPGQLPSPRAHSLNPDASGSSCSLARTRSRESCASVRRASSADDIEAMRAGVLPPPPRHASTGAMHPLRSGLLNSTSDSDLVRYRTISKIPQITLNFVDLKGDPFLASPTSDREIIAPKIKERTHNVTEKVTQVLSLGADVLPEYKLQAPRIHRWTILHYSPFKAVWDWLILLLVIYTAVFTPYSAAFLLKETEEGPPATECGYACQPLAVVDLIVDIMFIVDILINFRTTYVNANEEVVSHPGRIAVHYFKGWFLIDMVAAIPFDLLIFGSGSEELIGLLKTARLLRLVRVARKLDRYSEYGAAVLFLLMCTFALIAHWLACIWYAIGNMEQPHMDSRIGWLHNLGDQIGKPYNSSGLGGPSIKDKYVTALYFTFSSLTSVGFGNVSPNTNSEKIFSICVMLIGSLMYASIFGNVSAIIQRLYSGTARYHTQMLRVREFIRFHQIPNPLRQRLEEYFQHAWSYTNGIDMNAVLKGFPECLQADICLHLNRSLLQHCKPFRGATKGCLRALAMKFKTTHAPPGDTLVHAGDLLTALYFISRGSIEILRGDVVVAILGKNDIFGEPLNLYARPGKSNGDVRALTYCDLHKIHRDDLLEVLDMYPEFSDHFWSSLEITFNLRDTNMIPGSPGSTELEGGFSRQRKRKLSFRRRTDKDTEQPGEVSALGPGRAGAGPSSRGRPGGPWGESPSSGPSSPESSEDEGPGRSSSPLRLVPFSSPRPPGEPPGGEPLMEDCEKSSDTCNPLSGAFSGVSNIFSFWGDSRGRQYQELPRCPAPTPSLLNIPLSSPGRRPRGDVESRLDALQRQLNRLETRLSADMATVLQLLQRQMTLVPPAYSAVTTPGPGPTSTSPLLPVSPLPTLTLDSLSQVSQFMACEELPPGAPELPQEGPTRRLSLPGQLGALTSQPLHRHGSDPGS
row,Structure (SMILES),"hERG current change (%, negative = inhibition) at 10uM [%]"
1,O=C(CCCc1ccccc1)N1CCN(c2ccc([N+](=O)[O-])cc2)CC1,-64.7
2,COCc1ccc(C(=O)N2CCCC(N(C)CCc3ccc(OC)c(OC)c3)C2)s1 (centres unmarked),-62.4
3,CN1CCN(NC(=O)c2cc(S(=O)(=O)Nc3ccc(Cl)cc3)ccc2Cl)CC1.Cl,5.84
4,CCn1c(=O)n(CC)c2cc(NS(=O)(=O)c3ccccc3)ccc21,-68.7
5,C=Cn1ccnc1P(=S)(c1ccc(N(C)C)cc1)c1nccn1C=C,3.93
6,CCN(Cc1ccccc1)S(=O)(=O)c1ccc(C(=O)N(CCCN(C)C)c2nc3cc(C)cc(C)c3s2)cc1.Cl,-4.15
7,Cc1ccc(NC(=O)CCC(=O)Nc2ccc(C)cc2)cc1,12.2
8,O=C(CN1CCN(CCN2C(=O)c3cccc4cccc(c34)C2=O)CC1)c1ccc(F)cc1,-42.4
9,C=CCSc1nc2ccccc2n2cnnc12,-18.5
10,CCOCCCNC(=O)c1cc2c(=O)n3cccc(C)c3nc2n1C,12.4
11,Cc1ccc(C(=O)COC(=O)CNS(=O)(=O)c2ccc(C)cc2)cc1,12.4
12,CC12COC3(C(=O)Nc4ccc([N+](=O)[O-])cc4)CC1CCC32C (centres unmarked),-32.1
13,CCOc1cc(/C=N/n2c(COc3ccccc3)n[nH]c2=S)ccc1O,24.4
14,CN(C)CCCN(C(=O)c1sc2ccccc2c1Cl)c1nc2c(F)cccc2s1.Cl,-61.9
15,CN(C)S(=O)(=O)c1cccc(NC(=O)COC(=O)c2cc(=O)c3ccccc3o2)c1,11.3
16,O=C(/C=C/c1ccc(Cl)cc1Cl)N1CCN(c2ccc([N+](=O)[O-])c(N3CCOCC3)c2)CC1,-34.5
17,CSc1ccccc1C(=O)NCCOc1cccc(C)c1,17.7
18,CC(=O)N1CCc2cc(Br)cc(S(=O)(=O)NCc3ccccn3)c21,7.02
19,C(=C\c1ccccc1)/C=N/N1CCN(Cc2ccccc2)CC1,1.45

row,Structure (SMILES),"hERG current change (%, negative = inhibition) at 10uM [%]"
1,O=C1N(C2CCCC2)C[C@@H]2C[C@@H](c3cccn3-c3nccs3)N3CCC[C@@]123,-66.6
2,Cc1c(CN(C)C)c2c(n1Cc1ccccc1)C(=O)c1ccc(Br)cc1-2.Cl,-74.5
3,COc1cccc(-n2c(C)n[nH]c2=O)c1,14.1
4,Cc1cccc(-c2nnc(SCC#N)n2Cc2ccccc2)c1,-66.6
5,O=C(/C=C/c1ccco1)N/C(=C\c1ccccc1)C(=O)NCCc1nc2ccccc2[nH]1,-46.3
6,Cc1cccc(C)c1NC(=O)CNC(=O)C(NC(=O)c1ccc(C(C)(C)C)cc1)C(C)C (centres unmarked),14.4
7,CCCCSCCCNC(=O)c1cn(C)c2ccc(S(=O)(=O)N3CCCC3)cc2c1=O,11.2
8,CCn1c(SCC(=O)NCc2ccco2)nc2ccccc2c1=O,-34.4
9,CCN(CC)C(=O)c1c[nH]c2ccc(S(=O)(=O)Nc3cc(C)cc(C)c3)cc2c1=O,-0.741
10,CCOc1cc(/C=N/NC(=O)CN2CCCCC2)ccc1OCc1ccc(Cl)cc1,7.37
11,COc1ccc(C(=O)c2c[nH]c(C(=O)NCCCn3ccnc3)c2)cc1,0.775
12,CC(=O)Nc1ccc(NC(=O)CSc2nccn2Cc2ccc(Cl)cc2)cc1,-9.56
13,O=C(CCCn1c(=O)c2ccccc2n(Cc2cccc(F)c2)c1=O)NC1CCN(Cc2ccccc2)CC1,-68.6
14,COc1ccc(C(=O)C2CCCN(C(=O)Cn3ccc(C)n3)C2)cc1OC (centres unmarked),19.1
15,Cc1ccsc1-c1nc(C(N)=O)c2[nH]c(=O)n(-c3ccc(Cl)cc3)c2n1,1.51
16,Cn1nc(-c2ccccc2F)c2cc(C(=O)Nc3ccc4c(c3)OCCO4)sc21,14.8
17,O=C(N/C=C/c1ccccc1)Nc1ccc(Cl)cc1,10.3
18,Cc1cc(Nc2ccc(Br)cc2)nc(-c2ccccc2O)n1,19.9
19,Cc1ccc(-c2nn(CC(=O)N3CCOCC3)c(=O)c3ccccc23)cc1S(=O)(=O)N(C)C,-22.6

row,Structure (SMILES),"hERG current change (%, negative = inhibition) at 10uM [%]"
1,Clc1ccc(CNC2CCN(Cc3ccccc3)CC2)cc1,-72.7
2,CCCC(C(=O)Nc1cccc(S(=O)(=O)N2CCCC2)c1)c1ccccc1 (centres unmarked),-48.2
3,O=c1[nH]c(=O)n(Cc2ccc(Oc3ccccc3)cc2)cc1Br,-1.61
4,Cc1ccc(NC(=O)CSc2nc(N)cc(N)n2)cc1S(=O)(=O)N1CCOCC1,7.71
5,OC(COCC(F)(F)C(F)(F)C(F)(F)C(F)F)Cn1c2ccc(Cl)cc2c2cc(Cl)ccc21 (centres unmarked),-9.49
6,O=C(COC(=O)CCc1nc2ccccc2c(=O)[nH]1)Nc1ccc(OC(F)(F)F)cc1,-5.93
7,Cc1cc(C(=O)CCl)c(C)n1CCc1ccc(F)cc1,27.2
8,CN1CC(=O)N=C1N,8.56
9,CN(C)CC/C=C1/c2cc(F)ccc2Sc2ccc(Cl)cc21.Cl,-34.5
10,O=C(CCSc1nnc(-c2ccncc2)o1)Nc1ccccc1Cl,-10.9
11,CCN(CC)CCCN(C(=O)c1ccc(OC)cc1)c1nc(-c2ccc(OC)cc2)cs1,-73.7
12,CC1=C(C(=O)Nc2ccc(C(=O)NCCCN3CCCCC3)cc2)SCCO1,-24.8
13,Cn1c(CCN2CCN(c3ccc(F)cc3)CC2)nc2cc(NC(=O)c3ccco3)ccc21,-63.6
14,CC(=O)NC1C(OCc2cccc(Br)c2)OC(COC(C)=O)C(OC(C)=O)C1OC(C)=O (centres unmarked),-12.4
15,COc1ccc(OC)c(/C=C/C(=O)OCC(=O)NC2CCCCCCC2)c1,-4.68
16,COC(=O)CCCC(=O)N1CCCC(C(=O)c2ccccc2SC)C1 (centres unmarked),-8.08
17,C=CCc1cc(Cl)ccc1OCCCNC(C)C.O=C(O)C(=O)O,-40.1
18,CC(=O)c1ccc(OCC(O)CN2CCN(c3ccccn3)CC2)cc1.Cl (centres unmarked),-25.8
